Assay results: PubChem BioAssay AID434958 (Southern Research Specialized Biocontainment Screening …, 2010)
In all, about 1,200 compounds went through this assay and about 400 (33%) were called active. How the calls were made is not given here. Only a sample is shown. Entries with a potency or affinity are not part of this list.

Test: mammalian cell cytotoxicity, dose response, cytotoxicity control (AID 434958);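 further: cells exposed to compound for 72 hours before readout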
Conditions: cytotoxicity counter-screen; series mostly up to 40 µM
With `O=C(OCC(=O)c1ccc[nH]1)C1=COCCO1` the outcome was “inactive”. For `COc1ccc(C(=O)n2c(SC)nc3cc4c(cc32)OCCO4)cc1`, the outcome was “inactive”. With `Cc1ccc(OC(=O)COc2ccccc2)c(-n2nc3ccccc3n2)c1` the outcome was “inactive”. In the case of `N#Cc1c(SCC(=O)O)nc(N2CCCCC2)c2c1CCCC2`, the outcome is reported as “inactive”. With `Cc1cccc(C)c1OCC(=O)NNC(=O)CNC(=O)c1ccc(OC(F)F)cc1` the outcome was “inactive”. With `CCn1c(SCc2nc(-c3cccs3)no2)nnc1-c1c[nH]c2ccccc12` the outcome was “inactive”. In the case of `C=C(C)COc1ccc(-c2nc(N)ncc2Oc2ccc(OC)cc2)c(O)c1`, the outcome is reported as “inactive”. In the case of `COc1cccc(CNC(=O)C(Cc2ccccc2)n2cccc2)c1` (configuration not stated), the outcome is reported as “inactive”. In the case of `CC(=O)C1=C(C)NC(SCC(=O)c2ccccc2)=C(C#N)C1CC(C)C` (configuration not stated), the outcome is reported as “inactive”. With `Nc1nc2ccccc2n1C(=O)c1cccs1` the outcome was “inactive”. With `O=C(COc1ccccc1)NNC(=O)c1cc2ccccc2oc1=O` the outcome was “inactive”. In the case of `COCCNC(=O)COc1ccc(Oc2ccccc2)cc1`, the outcome is reported as “inactive”. For `O=C1Nc2c(ccc(Cl)c2Cl)C(=O)C1(F)c1ccccc1` (configuration not stated), the outcome was “inactive”. In the case of `CCOC(=O)c1cnn(-c2ncnc3sc4c(c23)CCC4)c1N`, the outcome is reported as “inactive”. In the case of `Cc1cc(C(=O)Nc2ccc(Br)cc2F)n(-c2ccccc2)n1`, the outcome is reported as “inactive”. For `Cc1cc(=O)n2c(-c3ccccc3C)n[nH]c2n1`, the outcome was “inactive”. In the case of `CC(=O)Nc1ccc(S(=O)(=O)Nc2cccc3cccnc23)cc1`, the outcome is reported as “inactive”. In the case of `Cc1ccc(NC(=O)/C=C\C(=O)O)c([N+](=O)[O-])c1`, the outcome is reported as “inactive”. With `Cc1ccc(C)c(SCC(=O)OCC(=O)N2CC(C)OC(C)C2)c1` (configuration not stated) the outcome was “inactive”. With `COc1ccccc1CNC(=O)COC(=O)C1=COCCO1` the outcome was “inactive”. For `O=C(CC1SC(=O)NC1=O)Oc1ccc(/C=N/NC(=O)c2ccccc2O)cc1` (configuration not stated), the outcome was “inactive”. In the case of `Cc1oc(C(C)(C)C)cc1C(=O)Nc1ccc2c(c1)OCCO2`, the outcome is reported as “inactive”. In the case of `CCOC(=O)c1ccc(NC(=O)Cc2coc3cc4c(cc23)CCC4)cc1`, the outcome is reported as “inactive”. In the case of `COc1ccc2[nH]c3c(c2c1)CCN=C3C`, the outcome is reported as “inactive”. In the case of `O=C(COC(=O)C1CC1)c1c[nH]c2ccccc12`, the outcome is reported as “inactive”. For `C=CCN(C(=O)CN1CCOCC1)c1nc(C)c(-c2ccccc2)s1`, the outcome was “inactive”. In the case of `N#CCOC(=O)/C=C/c1ccc2c(c1)OCO2`, the outcome is reported as “inactive”. For `CCc1cc2c(-c3ccccc3)cc(=O)oc2cc1OC(C)C(C)=O` (configuration not stated), the outcome was “inactive”. With `COc1cc(NC(=O)c2cccc(Cl)c2)c(OC)cc1NC(=O)CN1CCCCC1` the outcome was “inactive”. In the case of `COc1ccc(NC(=O)c2cc(Br)ccc2Cl)c(OC)c1`, the outcome is reported as “inactive”. With `Cc1cccc(NC(=S)NC2CC3C=CC2C3)c1` (configuration not stated) the outcome was “inactive”. For `CCSc1nnc(NC(=O)Cn2cnc3ccccc3c2=O)s1`, the outcome was “inactive”. With `CCC(C(=O)NC1C(=O)N2C(C(=O)O)=C(CSc3nnc(C)s3)CSC12)c1ccccc1` (configuration not stated) the outcome was “inactive”. For `Cc1ccc(-n2nnnc2Sc2nc([N+](=O)[O-])nn2C)c(C)c1`, the outcome was “inactive”. With `Cn1nnnc1SCC(=O)Nc1ccccc1[N+](=O)[O-]` the outcome was “inactive”. For `O=C(Nc1ccccc1)Nc1csc2ccccc12`, the outcome was “inactive”. In the case of `O=C(NC1CCCCC1)C1CCN(c2nccs2)CC1`, the outcome is reported as “inactive”. With `O=C(NC1c2ccccc2-c2ccccc21)c1ccco1` the outcome was “inactive”. For `C/C(=N/NC(=O)c1cccs1)c1ccc(NC(=O)COc2ccc(Cl)cc2)cc1`, the outcome was “inactive”. For `Cc1ccc(/C=N/NC(=O)c2cccs2)s1`, the outcome was “inactive”. In the case of `CCOc1ccc2nc(NC(=O)c3cnccn3)sc2c1`, the outcome is reported as “inactive”. For `Cc1cc(C)c(-c2c(O)c3ccccc3n(C)c2=O)c(C)c1`, the outcome was “inactive”. With `Cc1cc(Br)ccc1NC(=O)CN1C(=O)C2CC=CCC2C1=O` (configuration not stated) the outcome was “inactive”. For `COc1cc(OC)cc(-c2c(C#Cc3ccsc3)c3cc(-c4ccc(OC)nc4)ccc3n2C)c1`, the outcome was “inactive”. For `CCOc1cccc(=O)c2c(C)n(Cc3ccccc3)c(C)c12`, the outcome was “inactive”. With `CCOc1cc(N2CCOCC2)c(OCC)cc1NC(=O)c1cc(C)cc(C)c1` the outcome was “inactive”. With `Cn1c(=O)[nH]c(=O)c2c1nc(Br)n2CCC(=O)c1ccccc1` the outcome was “inactive”. In the case of `C=CCSc1nnc2c(n1)OC(c1c(C)[nH]n(-c3ccccc3)c1=O)Nc1ccccc1-2` (configuration not stated), the outcome is reported as “inactive”. For `CCCCCc1ccc(-c2ccc(/C=C/C(N)=O)cc2)nc1`, the outcome was “inactive”. With `CN1c2ccccc2C(=O)NC1c1ccc([N+](=O)[O-])s1` (configuration not stated) the outcome was “inactive”. For `Cc1cccc(Cl)c1NC(=S)NN`, the outcome was “inactive”. With `CCOC(=O)c1sc(NC(=O)Cn2nnc3sc4c(c3c2=O)CCC(C(C)(C)C)C4)nc1C` (configuration not stated) the outcome was “inactive”. With `CC1CCCN(C(=O)C2CCN(c3ncnc4c3nc3n4CCCCC3)CC2)C1` (configuration not stated) the outcome was “inactive”. For `CCOC(=O)NC1c2ccccc2Oc2ccccc21`, the outcome was “inactive”. With `O=C(NNC(=O)c1ccc(Oc2cc(Cl)cc(Cl)c2)o1)c1ccccc1` the outcome was “inactive”. With `CC(=O)c1ccccc1OCCOc1ncnc2sccc12` the outcome was “inactive”. In the case of `COc1ccc([N+](=O)[O-])cc1NS(=O)(=O)c1ccc(C(=O)N2CCCC2)cc1`, the outcome is reported as “inactive”. In the case of `O=C(Cc1ccccc1)NC(=S)Nc1ccc(N2CCCCC2)cc1`, the outcome is reported as “inactive”. With `CC(=O)c1ccc(NC(=S)Nc2ccc(N3CCOCC3)cc2)cc1` the outcome was “inactive”. With `Cc1ccc(CNC(=O)c2cn(C)c3ccc(S(=O)(=O)N4CCOCC4)cc3c2=O)cc1` the outcome was “inactive”. In the case of `Cc1cccc2nc(COc3ccc4ccccc4c3Br)cn12`, the outcome is reported as “inactive”. For `COC(=O)C1=C(C)NC(=O)/C1=C\c1cc(C)n(-c2cc(C)cc(C)c2)c1C`, the outcome was “inactive”. In the case of `CCOC(=O)CNC(=O)c1cccnc1Oc1ccc(Cl)cc1`, the outcome is reported as “inactive”. In the case of `COc1ccccc1NS(=O)(=O)c1cccc(N2CC(O)=C(c3ccccc3)C2=N)c1`, the outcome is reported as “inactive”. For `O=C(CCN1C(=O)c2ccccc2S1(=O)=O)Nc1ccc(Cl)cc1`, the outcome was “inactive”. In the case of `CCC(=O)NC(=S)Nc1ccc(NC(=O)c2ccccc2[N+](=O)[O-])cc1`, the outcome is reported as “inactive”. In the case of `CC(/C=N/NC(=O)c1cc(-c2cccs2)[nH]n1)=C\c1ccccc1`, the outcome is reported as “inactive”. With `Cc1ccc(C)c(SCc2noc(C(=O)NCC3CCCO3)c2C(=O)O)c1` (configuration not stated) the outcome was “inactive”. For `O=C(O)Cc1csc(Nc2cccc(Cl)c2)n1`, the outcome was “inactive”. With `COC(=O)c1ccc(/C=N/Nc2nc(-c3ccc(C)cc3)cs2)cc1` the outcome was “inactive”. With `CCOC(=O)N1CCN(CC(=O)Nc2nnc(C(F)(F)F)s2)CC1` the outcome was “inactive”. With `COC(=O)N1C(=O)[C@](Cc2ccccc2)(c2ccccc2)N1C(=O)OC` the outcome was “inactive”.
